# Where “and” joins values, the source holds several entries; their conditions need not be identical. Equal entries are not always repeated. Records with an inconclusive call do not appear. Calls of active or inactive are those of the source.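 The calls were made as follows, unless noted: active = normalized viability below 100% at a tested concentration; inactive = the rest.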
# Experiments:
# [1] = EMT-state selective cytotoxicity in co-culture – imaging, PC-3E GFP, TEM4-18 mCherry, primary screen (AID 1345086;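 active = compounds killing one labelled cell type while sparing the other, by normalised counts and ratio limits, not self-fluorescent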;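 as to all read-outs here: cells exposed to compound for 72 h before imaging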;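 as to red/green cell ratio (normalised): normalised mesenchymal count divided by normalised epithelial count so high means epithelial killing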); conditions: PC-3E GFP / TEM4-18 mCherry co-culture, imaging cell counts, at 1 µM; for red/green cell ratio (normalised): actives lie on both sides, counts scaled to control wells, 1 = unselective
# [2] = test system: Aerobactin synthetase IucA (Klebsiella pneumoniae); assay: inhibition of K. pneumoniae IucA enzyme – biochemical, Tocris library, absorbance (AID 1345561; call rule not given here;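 also: 100% = enzyme without compound and 0% = no enzyme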); conditions: purified IucA enzyme assay, absorbance (OD) read-out; stronger effect = lower value;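 tested at 8 µM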
# [3] = viability loss in pontine glioma line – cell-based, SU-DIPG-XVII, MIPE5.0, CellTiter-Glo, qHTS, dose response (AID 1347060; cut-off not given, nearly all actives have AC50 up to about 26 µM); conditions: CellTiter-Glo ATP luminescence
# [4] = viability loss in pontine glioma line – cell-based, SU-DIPG-XIII, MIPE5.0, CellTiter-Glo, qHTS, dose response (AID 1347064; cut-off not given, nearly all actives have AC50 up to about 23 µM); conditions: CellTiter-Glo ATP luminescence
# [5] = viability loss in pontine glioma line – cell-based, SU-DIPG-XXV, MIPE5.0, CellTiter-Glo, qHTS, dose response (AID 1347065; cut-off not given, nearly all actives have AC50 up to about 26 µM;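 also: cells exposed to compound for 48 hours before ATP readout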); conditions: CellTiter-Glo ATP luminescence
# [6] = JHH-DIPG-1 glioma cell viability, MIPE5.0 library, CellTiter-Glo luminescence, qHTS (AID 1347067; cut-off not given, nearly all actives have AC50 up to about 26 µM;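 also: cells exposed to compound for 48 hours before readout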); conditions: JHH-DIPG-1 glioma viability, CellTiter-Glo ATP luminescence
# [7] = growth inhibition of DIPG cells – cell-based, MIPE5.0 library, qHTS (AID 1347068; cut-off not given, nearly all actives have IC50 up to about 30 µM); conditions: SU-DIPG-XXV viability
# [8] = chitosan synthesis blockers in C. neoformans – flow cytometry, Cibacron Brilliant Red staining (AID 1347148; call rule not given here;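 also: compound exposure lasted three days at 37 degrees C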); conditions: Cryptococcus neoformans chitosan, stronger effect = lower value; at 10 µM unless noted
# [9] = blockers of cellular phospholipid synthesis – cell-based, LOPAC library, screen 4, primary screen (AID 1347384; call rule not given here); conditions: animal cells, phospholipid biosynthesis inhibition screen; at 10 µM
# [10] = MELAS cybrid and Rieske KO viability enhancers – cell-based, MELAS cybrids, Rieske KO mouse fibroblasts, CellTiter-Glo, primary screen (AID 1508586;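 active = mean z-score across replicates of 1.96 or higher in either the MELAS or the Rieske mutant cell line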;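 also: z relative to plate mean and SD of compound and empty wells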); conditions: low glucose
# [11] = drug combination growth inhibition, ovarian cancer – cell-based, oncology-focused library, rucaparib conditional, profiling panel (AID 1508598); conditions: patient-derived ovarian cancer cells, CellTiter-Glo viability, 144 h, stronger effect = lower value
# [12] = modulation of C. elegans fzo-1 (AID 1259413; call rule not given here;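 also: fzo-1 mutant C. elegans worms in liquid wells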); conditions: C. elegans fzo-1 modulator screen, mean read-out; stronger effect = higher value
# [13] = viability loss with induced miR-34 in A549 – imaging, A549 dox-inducible miR-34, nuclei and caspase counts, primary screen (AID 1347080;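 active = compounds whose cell count with miR-34 switched on is under 0.7 times the count with it off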); conditions: A549 miR-34 inducible, Hoechst nuclei count, 48 h
# [14] = measured here: epithelial PC-3E GFP cell survival
# [15] = measured here: mesenchymal TEM4-18 mCherry cell survival
# [16] = MELAS cybrid survival, CellTiter-Glo 48 h, stronger effect = higher value
# [17] = Rieske KO mouse fibroblast survival, CellTiter-Glo 72 h
structure (smiles),measurement,setting,value
O=c1c(O)c(-c2ccc(O)c(O)c2)oc2cc(O)cc(O)c12,red/green cell ratio (normalised),[1],0.91 (inactive)
same,normalised cell number,[1]; [14],1.15
same,normalised cell number,[1]; [15],1.04
same,remaining activity,[2],113% (inactive)
same,outcome,[3],inactive
same,outcome,[4],inactive
same,outcome,[5],inactive
same,outcome,[6],inactive
same,outcome,[7],inactive
same,fold fluorescence,[8],2.95 [at 165.4 µM] (active)
same,outcome,[9],inactive
same,z-score,[10]; [16],-0.4 (inactive) and -0.42 (inactive)
same,z-score,[10]; [17],-1.01 and 0.378
same,viability,"[11]; at 0.000305 µM, OCI-C5x cells, with rucaparib 10 µM, 100% = cells with rucaparib alone",118% (inactive)
same,viability,"[11]; at 0.000305 µM, OCI-C5x cells, without rucaparib",113% (inactive)
same,viability,"[11]; at 0.000305 µM, OCI-P5x cells, with rucaparib 20 µM, 100% = cells with rucaparib alone",92% (active)
same,viability,"[11]; at 0.000305 µM, OCI-P5x cells, without rucaparib",92.3% (active)
same,viability,"[11]; at 0.00122 µM, OCI-C5x cells, with rucaparib 10 µM, 100% = cells with rucaparib alone",122% (inactive)
same,viability,"[11]; at 0.00122 µM, OCI-C5x cells, without rucaparib",119% (inactive)
same,viability,"[11]; at 0.00122 µM, OCI-P5x cells, with rucaparib 20 µM, 100% = cells with rucaparib alone",97.3% (active)
same,viability,"[11]; at 0.00122 µM, OCI-P5x cells, without rucaparib",102% (inactive)
same,viability,"[11]; at 0.00488 µM, OCI-C5x cells, with rucaparib 10 µM, 100% = cells with rucaparib alone",117% (inactive)
same,viability,"[11]; at 0.00488 µM, OCI-C5x cells, without rucaparib",129% (inactive)
same,viability,"[11]; at 0.00488 µM, OCI-P5x cells, with rucaparib 20 µM, 100% = cells with rucaparib alone",104% (inactive)
same,viability,"[11]; at 0.00488 µM, OCI-P5x cells, without rucaparib",105% (inactive)
same,viability,"[11]; at 0.0195 µM, OCI-C5x cells, with rucaparib 10 µM, 100% = cells with rucaparib alone",127% (inactive)
same,viability,"[11]; at 0.0195 µM, OCI-C5x cells, without rucaparib",125% (inactive)
same,viability,"[11]; at 0.0195 µM, OCI-P5x cells, with rucaparib 20 µM, 100% = cells with rucaparib alone",105% (inactive)
same,viability,"[11]; at 0.0195 µM, OCI-P5x cells, without rucaparib",105% (inactive)
same,viability,"[11]; at 0.0781 µM, OCI-C5x cells, with rucaparib 10 µM, 100% = cells with rucaparib alone",114% (inactive)
same,viability,"[11]; at 0.0781 µM, OCI-C5x cells, without rucaparib",125% (inactive)
same,viability,"[11]; at 0.0781 µM, OCI-P5x cells, with rucaparib 20 µM, 100% = cells with rucaparib alone",105% (inactive)
same,viability,"[11]; at 0.0781 µM, OCI-P5x cells, without rucaparib",109% (inactive)
same,viability,"[11]; at 0.313 µM, OCI-C5x cells, with rucaparib 10 µM, 100% = cells with rucaparib alone",111% (inactive)
same,viability,"[11]; at 0.313 µM, OCI-C5x cells, without rucaparib",127% (inactive)
same,viability,"[11]; at 0.313 µM, OCI-P5x cells, with rucaparib 20 µM, 100% = cells with rucaparib alone",101% (inactive)
same,viability,"[11]; at 0.313 µM, OCI-P5x cells, without rucaparib",112% (inactive)
same,viability,"[11]; at 1.25 µM, OCI-C5x cells, with rucaparib 10 µM, 100% = cells with rucaparib alone",111% (inactive)
same,viability,"[11]; at 1.25 µM, OCI-C5x cells, without rucaparib",125% (inactive)
same,viability,"[11]; at 1.25 µM, OCI-P5x cells, with rucaparib 20 µM, 100% = cells with rucaparib alone",103% (inactive)
same,viability,"[11]; at 1.25 µM, OCI-P5x cells, without rucaparib",107% (inactive)
same,viability,"[11]; at 5 µM, OCI-C5x cells, with rucaparib 10 µM, 100% = cells with rucaparib alone",109% (inactive)
same,viability,"[11]; at 5 µM, OCI-C5x cells, without rucaparib",120% (inactive)
same,viability,"[11]; at 5 µM, OCI-P5x cells, with rucaparib 20 µM, 100% = cells with rucaparib alone",90.4% (active)
same,viability,"[11]; at 5 µM, OCI-P5x cells, without rucaparib",107% (inactive)
CNCC(O)c1ccc(O)c(O)c1 (centres undefined),mean signal,[12],245 (inactive)
same,outcome,[9],inactive
O=c1[nH]cnc2nc[nH]c12,red/green cell ratio (normalised),[1],1.25 (inactive)
same,normalised cell number,[1]; [14],0.95
same,normalised cell number,[1]; [15],1.18
Oc1cccc2[nH]ccc12,red/green cell ratio (normalised),[1],0.85 (inactive)
same,normalised cell number,[1]; [14],1.31
same,normalised cell number,[1]; [15],1.12
NC(N)=Nc1nc(CSCC/C(N)=N/S(N)(=O)=O)cs1,mean signal,[12],276 (inactive)
same,fold change,"[13]; stronger effect = lower value, cell number ratio, induced over uninduced",0.977 (inactive) and 0.894 (inactive) and 0.942 (inactive)
same,fold change,[13]; measured here: relative caspase fold change +Dox/-Dox,1.04 and 0.96 and 0.999
same,cell count,"[13]; measured here: total cells with miR-34 induction, stronger effect = lower value",10400 and 8060 and 10100
same,cell count,[13]; measured here: total cells without miR-34 induction,10600 and 9010 and 10700
same,z-score,[10]; [16],0.33 (inactive) and 1.06 (inactive)
same,z-score,[10]; [17],0.0847 and 0.907
COc1ccc2cc1Oc1ccc(cc1)C[C@H]1c3c(cc4c(c3Oc3cc5c(cc3OC)CCN(C)[C@@H]5C2)OCO4)CCN1C,red/green cell ratio (normalised),[1],0.85 (inactive)
same,normalised cell number,[1]; [14],0.93
same,normalised cell number,[1]; [15],0.78
COC(=O)C1=C(C)NC(C)=C(C(=O)O[C@@H]2CCCN(Cc3ccccc3)C2)[C@@H]1c1cccc([N+](=O)[O-])c1,mean signal,[12],249 (inactive)
same,z-score,[10]; [16],0.772 (inactive)
same,z-score,[10]; [17],0.352
Cc1c[nH]c2ccccc12,red/green cell ratio (normalised),[1],0.99 (inactive)
same,normalised cell number,[1]; [14],0.86
same,normalised cell number,[1]; [15],0.85
